TDP1 cell noCPT: qHTS for Inhibitors of human tyrosyl-DNA phosphodiesterase 1 (TDP1): qHTS in cells in absence of CPT. DT40 Tdp1-/- hTDP1 cells, no CPT, ATP luminescence, 48 h. Potency, µM (top dose mostly 46.2 µM), actives largely listed as inhibitors. actives 15% (n = 420,000). AID 686978, 2013; further: nearly all actives have a fitted effect of over 55% in size
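Luminescent ATP content (CellTiter-Glo) served as the growth readout. Knockout chicken DT40 cells expressing human TDP1 were exposed to compounds without camptothecin for a minimum 48 hr at 37 °C.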
TDP1 cell CPT: growth inhibition of DT40 Tdp1-/-;hTDP1 cells with camptothecin (screen for TDP1 inhibitors) | chicken DT40 Tdp1-/-;hTDP1 cells + 20 nM CPT, ATP luminescence, 48 h | Potency, µM (titrated, usually from 46.2 µM), usual class: inhibitors | actives 12% (n = 420,000); further: nearly all actives have a fitted effect of over 55% in size
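Cell growth measured by CellTiter-Glo luminescence after a minimum 48 h, 37 C compound exposure with 20 nM CPT in Tdp1-knockout DT40 cells stably expressing hTDP1, seeded 400/well; qHTS titration format.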
IL1B secr inh: inflammasome signaling inhibition, IL-1 beta readout. THP-1 LPS/ATP IL-1B secretion, AlphaLISA, 16 h; hits give low values. activity change, % at 57.5 µM. actives 4.7% (n = 360,000). AID 743279; in the data active means activity change below about -50%; inconclusive means mostly about -30% to -49%
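Secreted IL-1B measured by AlphaLISA bead assay after 16 h compound exposure of THP-1 cells; compounds (final up to 57.5 uM) added 1 h before LPS (250 ng/mL) and ATP (1.25 mM) stimulation; lower signal means less secretion.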
SW480 rereplic: inducers of DNA re-replication in SW480 colon cancer cells; Potency, µM (doses to about 46.1 µM), most hits filed as activators; SW480 DNA re-replication, Hoechst DNA content imaging, 48 h; actives 1.8% (n = 340,000); AID 624297; further: nearly all actives have a fitted effect of over 55% in size
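First, 250 cells per well were seeded. Next, compound or vehicle (23 nL) was pinned in, plates sat 48 hr at 37 C. Finally Hoechst was added for 40 min before fluorescence scanning.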
MCF10A rereplic: inducers of DNA re-replication in MCF 10A breast cells. MCF 10A DNA re-replication, Hoechst nuclear intensity, 48 h. Potency, µM (series often up to 46.1 µM), actives largely listed as activators. actives 2.9% (n = 350,000); further: nearly all actives have a fitted effect of over 50% in size
Chronic BCR inh: chronic active BCR signaling inhibition; actives 0.05% (n = 340,000); ABC-DLBCL IkBa-CBG/CBR reporter, luminescence ratio, 4 h; Potency, µM (top dose mostly 46.1 µM), hits mostly inhibitors; active means well fitted inhibition curve with a large enough effect in the signal ratio, with a control signal flat, not every such curve was filed as active; inconclusive means small, poorly fitted or top-dose-only effect, or effect the other way, or a change in a side signal; the % refers to the signal ratio
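Concentration-response series (up to 46 uM) were applied to TMD8 dual-reporter cells for 4 h at 37C with doxycycline. Green/red ratio, after filter-overlap correction, defined %Activity; red signal alone was normalised to basal cells and zero luminescence.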
Each line names hits and unclear results; the compound was inactive in the other large screens. Compounds with a hit are over-represented: about 19% of the library has one in this group of screens. Unless noted, the call rests on the fitted dose curve; in most records, active means well fitted curve in the direction sought with a large enough effect; inconclusive means small, poorly fitted or top-dose-only effect, or another doubt; inactive means no such curve, though single readings can be large; an effect the other way counts as inactive or inconclusive.

CCc1ccc(/C=C/C(=O)c2cc(Br)ccc(=O)c2O)cc1	TDP1 cell noCPT 5.17µM, TDP1 cell CPT 3.26µM, SW480 rereplic inconclusive, MCF10A rereplic inconclusive
Cc1ccc(CN(C(=O)COc2ccc(C(C)C)cc2)C2CCS(=O)(=O)C2)o1 (configuration not stated)	TDP1 cell noCPT 18µM, TDP1 cell CPT 15µM (no result: IL1B secr inh, SW480 rereplic, MCF10A rereplic, Chronic BCR inh)
N#Cc1ccsc1NC(=O)c1cnccn1	none
Cc1ccc2nc(SCC(=O)Nc3ccc(F)cc3F)nc(=O)n2c1	Chronic BCR inh inconclusive
N#Cc1cccc(NC(=O)c2cc(C3CCCCN3C(=O)c3ccc4c(c3)CCO4)on2)c1 (configuration not stated)	TDP1 cell noCPT inconclusive, TDP1 cell CPT inconclusive (no result: SW480 rereplic, MCF10A rereplic, Chronic BCR inh)
Cc1ccc(NC(=O)C(c2ccccc2)N2Cc3ccccc3C2=O)cc1Cl (configuration not stated)	TDP1 cell CPT inconclusive (no result: IL1B secr inh, SW480 rereplic, MCF10A rereplic, Chronic BCR inh)
CCOc1ccc(-n2c(SCC(N)=O)nc3sc4c(c3c2=O)CCN(C)C4)cc1	none
Cc1cccc(-c2nc3scc(CCNC(=O)c4ccccc4Cl)n3n2)c1	TDP1 cell noCPT 20.6µM, TDP1 cell CPT inconclusive (no result: IL1B secr inh, SW480 rereplic, MCF10A rereplic, Chronic BCR inh)
C=C(C)COc1ccc(-c2[nH]ncc2Oc2cccc(OC)c2)c(O)c1	TDP1 cell noCPT 13µM, TDP1 cell CPT inconclusive, SW480 rereplic inconclusive, MCF10A rereplic inconclusive, Chronic BCR inh inconclusive
CCCc1cc(=O)oc2c(C)c(OCC(=O)NC3CCN(Cc4ccccc4)CC3)ccc12	TDP1 cell noCPT inconclusive, TDP1 cell CPT 18.4µM
O=S(=O)(c1ccc(OC(F)(F)F)cc1)N1CCCC(N2CCOCC2)C1 (configuration not stated)	SW480 rereplic inconclusive
CCCCn1c(=O)[nH]c(=O)c2c1nc(-c1ccsc1)n2Cc1ccccc1	TDP1 cell noCPT 29µM, TDP1 cell CPT inconclusive
COc1ccc(C[C@H]2CN3C(=NC[C@@H]3Cc3ccc(O)cc3)N2C[C@H](C)NC(=O)c2ccc(C)c(Br)c2)cc1	TDP1 cell noCPT 21µM, TDP1 cell CPT 4.6µM, IL1B secr inh inconclusive, Chronic BCR inh inconclusive
Cc1ccc(-c2nc(C#N)c(NCc3cccc4c3OCO4)o2)cc1	SW480 rereplic inconclusive, MCF10A rereplic 16µM
COc1ccc(N2CCN(C(=O)c3ccc(CNS(=O)(=O)c4ccc(C)cc4)cc3)CC2)cc1	TDP1 cell noCPT 12µM, TDP1 cell CPT inconclusive, IL1B secr inh inconclusive, MCF10A rereplic inconclusive
CN1CCN(C(=O)c2ccc3c(Cl)c4c(nc3c2)CCCC4)CC1	TDP1 cell CPT inconclusive, Chronic BCR inh inconclusive
O=C(CCNS(=O)(=O)c1ccc2c(c1)CCN2C(=O)C1CC1)N1CCN(c2ccccc2F)CC1	TDP1 cell noCPT 12µM, TDP1 cell CPT 13µM (no result: IL1B secr inh, SW480 rereplic, MCF10A rereplic, Chronic BCR inh)
COc1ccc(NC(=O)c2cc(S(=O)(=O)N3CCCCC3)c[nH]2)cc1Cl	none
N#Cc1ccc(C23CC4(C2)[C@H](CN(Cc2cccnc2)[C@@H]4c2ccccc2)C3c2ccccc2)cc1 (some centres not stated)	TDP1 cell noCPT 7.3µM, TDP1 cell CPT 9.2µM, MCF10A rereplic inconclusive
Cc1cc(-c2ccccc2)nc(N/N=C/c2ccc([N+](=O)[O-])cc2)n1	TDP1 cell noCPT inconclusive, TDP1 cell CPT inconclusive, IL1B secr inh -87
CNc1cccc(-c2cc(OC)ccc2OC)n1	TDP1 cell noCPT inconclusive, TDP1 cell CPT inconclusive (no result: SW480 rereplic, MCF10A rereplic, Chronic BCR inh)
CCSc1ccc(/C(N)=N/OC(=O)c2cccs2)cn1	TDP1 cell CPT inconclusive
CN(CC/C=C1/c2ccccc2CSc2ccccc21)CCCO	TDP1 cell noCPT inconclusive, TDP1 cell CPT inconclusive, IL1B secr inh -58, SW480 rereplic inconclusive, Chronic BCR inh inconclusive
COCc1cc(C)nc(SCc2ccc(Cl)cc2)c1C#N	SW480 rereplic inconclusive
COc1ccc(C2c3[nH]c4ccccc4c3CCN2C(=O)c2cn3ccccc3n2)c(F)c1 (configuration not stated)	TDP1 cell noCPT inconclusive, IL1B secr inh inconclusive
Cc1cccc(NC(=O)CN2CCN(C(=O)c3cnn(Cc4ccccc4)c3)CC2)c1C	Chronic BCR inh inconclusive
COCCn1c(SCC(=O)N2CCCCCC2)nnc1-c1ccco1	none
